Consider 21 compounds from PubChem BioAssay (NCATS).

Assay [1] in a line: Viability qHTS for spleen associated tyrosine kinase inhibitor (SYKi) naive MV4-11 cells (AID 1963823). Further: nearly all actives have a fitted effect of over 40% in size. As to conditions: MV4-11 AML viability, CellTiter-Glo luminescence, 72 h; series mostly up to 45 µM. In a few lines: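 CellTiter-Glo luminescence, 10 min room-temperature incubation, gave viability. Cells: naive MV4-11 (500/well), treated 72 hr at 37 C, 5% CO2.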
The nature of assay [2]: Viability qHTS for spleen associated tyrosine kinase inhibitor (SYKi) drug resistant MV4-11 cells (AID 1963824). Further: nearly all actives have a fitted effect of over 35% in size. As to conditions: SYKi-resistant MV4-11 viability, CellTiter-Glo, 72 h; series mostly up to 45 µM. In a few lines: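 SYK-inhibitor-resistant MV4-11 AML cells were seeded at 500 per well onto compound and cultured 72 hours (37 °C, 5% CO2). CellTiter-Glo was then added, and after 10 min at room temperature, luminescence gave viability.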
On the technique in general: In qHTS, concentration-response curves come from the screen itself.

Results filed as inconclusive are left out. Values without a mark were called inactive. Active and inactive are the calls of the source. The call rests on the fitted dose curve; in most records, active means well fitted cell-killing curve with a large enough effect; inconclusive means small, poorly fitted or top-dose-only effect, or effect the other way; inactive means no such curve, though single readings can be large or run the other way.
Potency means the concentration at half of the fitted maximal effect.

`C[C@@H]1CC2OC(=O)C3=C2C(CCC3O)[C@@]12C[C@@H](c1ccoc1)OC2=O` (some centres not stated): the Potency entry in assay [1] and in assay [2] was “inactive” in each case.
Turning to `COC(=O)C1=CO[C@@H](O[C@@H]2O[C@H](CO)[C@@H](O)[C@H](O)[C@H]2O)[C@@H]2[C@@H](C)[C@@H](OC(=O)/C=C/c3ccccc3)[C@@H](O)[C@H]12`, the Potency entry in assay [1] and in assay [2] was “inactive” throughout.
Turning to `CNC(=O)Cn1cc(-c2ccc3c(c2)C(F)CC32NC(=O)N(CC(=O)N(Cc3ccc(F)cc3)C(C)C(F)(F)F)C2=O)cn1` (configuration not stated), the results for the Potency in assay [1] and in assay [2] were 0.0417 µM (active) and 0.166 µM (active), respectively.
Consider `COCC1OC(OC(C)(C)C2CCC3(C)C=C(C4CCC5C4(C)CC(O)C4OC(C(C)(C)OC6OC(CO)C(O)C(O)C6NC(C)=O)CCC45C)CCC3O2)C(NC(C)=O)C(O)C1O` (configuration not stated), for which, in assay [1], the viability (% of control) was 92.4% [at 9.25 µM]. Also, the viability, % of control in assay [2] is 108% [at 9.25 µM].
As for `CC1(C)C[C@@H]2[C@H](C1)[C@@]1(C)C[C@]13C(O)OC[C@]3(O)[C@H]2O` (some centres not stated), the Potency result in assay [1] and in assay [2] was “inactive” each time.
Take `CC(C)=CC[C@H]1O[C@]2(O)C([C@H]3CCC4[C@@]5(C)CC[C@H](O[C@@H]6O[C@H](CO)[C@H](O)[C@H](O[C@@H]7O[C@H](CO)[C@@H](O)[C@H](O)[C@H]7O)[C@H]6O[C@@H]6O[C@@H](C)[C@H](O)[C@@H](O)[C@H]6O)C(C)(C)C5CC[C@@]4(C)[C@]3(C)[C@H]2O)[C@@]1(C)O` (some centres not stated): in assay [1], the viability (% of control) is 84.2% [at 9.25 µM]. Moreover, the viability, % of control in assay [2] is 80.7% [at 9.25 µM].
With `C=C[C@]1(C)C[C@H](O)[C@@H]2[C@H](OC(=O)[C@@H]2C)C1/C(C)=C/O[C@@H]1O[C@H](CO)[C@@H](O)[C@H](O)[C@H]1O` (some centres not stated), the Potency result in assay [1] and in assay [2] was “inactive” each time.
For `C[C@@H]1[C@H](O)[C@@H]2OC(=O)C3=C2[C@H](CCC3)[C@@]12C[C@@H](c1ccoc1)OC2=O`, the Potency entry in assay [1] and in assay [2] was “inactive” in each case.
Turning to `COc1ccccc1-c1cc(Nc2cccc(CS(N)(=O)=O)c2)ncn1`, the Potency in assay [1] is 9.2 µM (active); in assay [2] it was 8.2 µM (active).
Taken in the same sequence, the figures for `COC(=O)C1=CO[C@@H](O[C@@H]2O[C@H](CO[C@@H]3O[C@H](COC(=O)/C=C/c4ccc(O)cc4)[C@@H](O)[C@H](O)[C@H]3O)[C@@H](O)[C@H](O)[C@H]2O)[C@@H]2C(CO)=CC[C@H]12` were “inactive” and “inactive”.
The corresponding values for `C[C@@H]1CN(Cc2ncccn2)C[C@H]1c1nc2c(cnn2C2CCOCC2)c(=O)[nH]1` are “inactive” and “inactive”.
Turning to `CC[C@H](C)[C@H](NC(=O)[C@H](Cc1ccc(O)cc1)NC(=O)[C@@H](N)C(C)C)C(=O)N[C@@H](Cc1cnc[nH]1)C(=O)N1CCC[C@H]1C(=O)N[C@@H](Cc1ccccc1)C(=O)O`, the viability (% of control) in assay [1] was 98.9% [at 4.97 µM]. In assay [2], the viability, % of control is 102% [at 4.97 µM].
Turning to `CC1=CC(=O)C(=C(C)C)CC2C1CCC2(C)O` (configuration not stated), the Potency entry in assay [1] and in assay [2] was “inactive” throughout.
For `CC1(C)OC(=O)C(OCC2CC2)=C1c1ccc(S(C)(=O)=O)cc1`, the Potency result in assay [1] and in assay [2] was “inactive” throughout.
For the compound `CC(C)CN(C[C@@H](O)[C@H](Cc1ccccc1)NC(=O)O[C@@H]1CO[C@H]2OCC[C@H]21)S(=O)(=O)c1ccc(N)cc1`, the Potency entry in assay [1] and in assay [2] was “inactive” in each case.
Regarding `CCC(C)C1NC(=O)C2CCCN2C(=O)C(NC(C)=O)C(C)OC(=O)C(Cc2ccc(OC)cc2)N(C)C(=O)C2CCCN2C(=O)C(C(C)C)NC1=O` (configuration not stated), the Potency entry in assay [1] and in assay [2] was “inactive” each time.
For the compound `CC(=O)O[C@H]1C[C@@H](O)C(C)(C)C2C[C@@H](OC(C)=O)[C@@]3(C)C4=CCC(C(CO)CC(O)C5OC5(C)C)[C@]4(C)CCC3[C@]21C` (some centres not stated), the Potency entry in assay [1] and in assay [2] was “inactive” in each case.
`C=C1CC[C@@H]2[C@](C)(CO)[C@H](O)CC[C@@]2(C)[C@@H]1C/C=C1/C(=O)OCC1O` (some centres not stated): the Potency in assay [1] is 2.91 µM (active); in assay [2], 3.26 µM (active).
Taken in the same sequence, the figures for `c1cc(CN2CCCCC2)cc(OCCCNc2nc3ccccc3s2)c1` were 15 µM (active) and 21.1 µM (active).
Consider `CCNC(=O)c1noc(-c2cc(Cl)c(O)cc2O)c1-c1ccc(OC)cc1`, for which the Potency in assay [1] was 0.0326 µM (active); in assay [2] it was 0.058 µM (active).
Turning to `C[C@@H]1O[C@@H](O[C@H]2[C@H](OC(=O)[C@]34CCC(C)(C)C[C@H]3C3=CCC5[C@@]6(C)CC[C@H](O[C@@H]7O[C@H](CO[C@@H]8OC[C@H](O)[C@H](O)[C@H]8O)[C@@H](O)[C@H](O)[C@H]7O)C(C)(C)C6CC[C@@]5(C)[C@]3(C)C[C@H]4O)OC[C@@H](O)[C@@H]2O)[C@H](O)[C@H](O[C@@H]2OC[C@](O)(CO)[C@H]2O)[C@H]1O[C@@H]1OC[C@H](O)[C@H](O[C@@H]2OC[C@@H](O)[C@H](O)[C@H]2O)[C@H]1O` (some centres not stated), the viability (% of control) in assay [1] is 88.4% [at 9.25 µM]. Moreover, in assay [2], the viability, % of control is 88.4% [at 9.25 µM].
